Results filed as inconclusive are left out. Activity calls are given as the source filed them. The calls were made as follows: active = hit-call score of the fitted dose curve at least 0.9, where 1 is the maximum; inconclusive = response in the unintended direction; inactive = score below 0.9.

As a reminder, the AC50 is the midpoint of the concentration-response curve, whichever way the signal moves.

For assay [1], the target named is human AKT serine/threonine Kinase 1 (AKT1), AKT1 (gene 207) (UniProt P31749). Description: NVS_ENZ_hAKT1: NovaScreen (NVS) Enzymatic Assay for human AKT serine/threonine Kinase 1 (AKT1) (AID 2283138). Summed up:
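Recombinant human AKT1 with a specific substrate, product separated by electrophoretic mobility shift, read after 1 h. Compounds at 25 uM in duplicate, then concentration-response up to 50 uM for hits; inhibition relative to DMSO.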

In assay [2] the target is human Acid Phosphatase 1 (ACP1), ACP1 (gene 52) (UniProt P24666). Description: NVS_ENZ_hACP1: NovaScreen (NVS) Enzymatic Assay for human Acid Phosphatase 1 (ACP1) (AID 2283136). Summed up: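 Recombinant enzyme expressed in Sf9 cells, tested cell-free; activity read by fluorescence with electrophoretic mobility shift separation of substrate and product, 1.5 h after dosing. Primary screen in duplicate at 25 uM, actives then run in concentration series; loss of signal versus DMSO.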

Assay [3] has as its target human Caspase 5 (CASP5), CASP5 (gene 838) (UniProt P51878). The experiment in a line: NVS_ENZ_hCASP5: NovaScreen (NVS) Enzymatic Assay for human Caspase 5 (CASP5) (AID 2283137). Summed up:
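Recombinant human caspase 5 expressed in E. coli, fluorogenic substrate, fluorescence read 2 h after dosing. Single-point 25 uM duplicate screen, then concentration-response to maximum 50 uM for actives; DMSO baseline.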

The target of assay [4] is CDK2 (gene 1017) (UniProt P24941). Description: NVS_ENZ_hCDK2: NovaScreen (NVS) Enzymatic Assay for human Cyclin-Cependent Kinase 2 (CDK2) (AID 2283144). Summed up: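 Cell-free recombinant human CDK2 with fluorescent substrate, product separated by electrophoretic mobility shift; 1 hr read. Primary screen at 25 uM in duplicate, actives retested in concentration-response up to 50 uM; loss of signal versus DMSO.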

The target of assay [5] is human Caspase 8 (CASP8), CASP8 (gene 841) (UniProt Q14790). The experiment in a line: NVS_ENZ_hCASP8: NovaScreen (NVS) Enzymatic Assay for human Caspase 8 (CASP8) (AID 2283146). The method, boiled down: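 E. coli-expressed enzyme was used in a cell-free fluorogenic substrate assay read 1 h after dosing. Loss of signal was scored relative to DMSO, and the primary screen was run in duplicate at 25 uM.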
Chain of human Caspase 8 (CASP8), CASP8 (gene 841) (Q14790 whole entry, looked up): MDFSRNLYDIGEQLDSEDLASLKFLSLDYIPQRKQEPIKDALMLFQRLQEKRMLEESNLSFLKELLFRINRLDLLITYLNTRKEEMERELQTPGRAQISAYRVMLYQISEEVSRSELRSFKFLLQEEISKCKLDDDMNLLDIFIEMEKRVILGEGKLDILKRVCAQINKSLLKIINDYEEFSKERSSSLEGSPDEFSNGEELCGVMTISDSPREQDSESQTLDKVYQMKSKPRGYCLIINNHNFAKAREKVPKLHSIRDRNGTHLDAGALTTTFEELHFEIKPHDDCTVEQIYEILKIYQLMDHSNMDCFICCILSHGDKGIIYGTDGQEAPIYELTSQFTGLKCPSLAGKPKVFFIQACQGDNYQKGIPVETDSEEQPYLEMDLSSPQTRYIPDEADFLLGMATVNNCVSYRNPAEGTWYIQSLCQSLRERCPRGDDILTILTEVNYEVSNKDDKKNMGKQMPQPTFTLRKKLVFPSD

Assay [6] addresses human Casein Kinase 2- alpha 2 beta 2 (CK2a2b2), CSNK2A1 (gene 1457) (UniProt P68400). The experiment in a line: NVS_ENZ_hCK2a2b2: NovaScreen (NVS) Enzymatic Assay for human Casein Kinase 2- alpha 2 beta 2 (CK2a2b2) (AID 2283147). The method, boiled down: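 Cell-free recombinant CK2 α2β2 holoenzyme with a fluorescent peptide substrate; product separated by electrophoretic mobility shift and read 1 h after dosing. Single-point screen at 25 uM in duplicate; actives were followed with concentration-response up to 50 uM versus DMSO.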

Assay [7] concerns the target human Colony Stimulating Factor 1 Receptor (CSF1R), CSF1R (gene 1436) (UniProt P07333). Description: NVS_ENZ_hCSF1R: NovaScreen (NVS) Enzymatic Assay for human Colony Stimulating Factor 1 Receptor (CSF1R) (AID 2283150). The method, boiled down: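 Cell-free recombinant human CSF1R kinase with fluorescent substrate, product separated by electrophoretic mobility shift; read 1 h after dosing. Primary screen at 25 uM in duplicate, actives then in concentration-response up to 50 uM, relative to DMSO.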

Assay [8] addresses Caspase-3 (Homo sapiens) (UniProt P42574). The experiment in a line: NVS_ENZ_hCASP3: NovaScreen (NVS) Enzymatic Assay for human Caspase 3 (CASP3) (AID 2283139). The method, boiled down: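 Recombinant human caspase-3 from E. coli with a fluorogenic substrate, read by fluorescence 1 h after dosing. Primary screen in duplicate at 25 uM. Actives (for example ≥30% inhibition) rerun as concentration-response up to 50 uM.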

The target of assay [9] is human AKT serine/threonine Kinase 2 (AKT2), AKT2 (gene 208) (UniProt P31751). The experiment in a line: NVS_ENZ_hAKT2: NovaScreen (NVS) Enzymatic Assay for human AKT serine/threonine Kinase 2 (AKT2) (AID 2283141). Summed up: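 Cell-free fluorescence/electrophoretic mobility shift readout of recombinant human AKT2 activity, 1 h after chemical dosing. Duplicate primary screen at 25 uM, then singleton concentration-response up to 50 uM; loss of signal versus DMSO baseline.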
Chain of human AKT serine/threonine Kinase 2 (AKT2), AKT2 (gene 208) (P31751 whole entry, looked up): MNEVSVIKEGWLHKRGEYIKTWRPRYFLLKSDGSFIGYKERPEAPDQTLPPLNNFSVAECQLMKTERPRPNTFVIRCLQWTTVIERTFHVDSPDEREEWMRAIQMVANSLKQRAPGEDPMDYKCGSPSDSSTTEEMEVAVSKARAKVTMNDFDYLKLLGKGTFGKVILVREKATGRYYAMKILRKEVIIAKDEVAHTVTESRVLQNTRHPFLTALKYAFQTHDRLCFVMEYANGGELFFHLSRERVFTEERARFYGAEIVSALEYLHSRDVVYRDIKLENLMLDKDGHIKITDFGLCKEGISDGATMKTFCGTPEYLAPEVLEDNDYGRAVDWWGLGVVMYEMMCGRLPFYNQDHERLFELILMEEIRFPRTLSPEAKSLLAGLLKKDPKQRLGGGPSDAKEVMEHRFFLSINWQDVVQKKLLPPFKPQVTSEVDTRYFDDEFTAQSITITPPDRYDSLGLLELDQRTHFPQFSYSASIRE

Assay [10] has as its target human Casein Kinase 1-delta (CK1D), CSNK1D (gene 1453) (UniProt P48730). Description: NVS_ENZ_hCK1D: NovaScreen (NVS) Enzymatic Assay for human Casein Kinase 1-delta (CK1D) (AID 2283148). The method, boiled down: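 Recombinant human CK1-delta, cell-free; fluorescent substrate with electrophoretic mobility-shift separation of product, read 1 h after dosing. Single 25 uM duplicate screen, then concentration-response up to 50 uM; loss of signal vs DMSO.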

For assay [11], the target named is human Beta-secretase (BACE), BACE1 (gene 23621) (UniProt P56817). Description: NVS_ENZ_hBACE: NovaScreen (NVS) Enzymatic Assay for human Beta-secretase (BACE) (AID 2283140).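 Also: hits are inhibitors that reduce fluorescent substrate signal versus DMSO.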 The method, boiled down: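 Cell-free assay of recombinant Sf9-expressed human BACE with fluorescent substrate, read by fluorescence intensity after 1 h. Primary screen in duplicate at 25 uM; actives then run in concentration series; loss of signal relative to DMSO.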
Chain of human Beta-secretase (BACE), BACE1 (gene 23621) (P56817 whole entry, looked up): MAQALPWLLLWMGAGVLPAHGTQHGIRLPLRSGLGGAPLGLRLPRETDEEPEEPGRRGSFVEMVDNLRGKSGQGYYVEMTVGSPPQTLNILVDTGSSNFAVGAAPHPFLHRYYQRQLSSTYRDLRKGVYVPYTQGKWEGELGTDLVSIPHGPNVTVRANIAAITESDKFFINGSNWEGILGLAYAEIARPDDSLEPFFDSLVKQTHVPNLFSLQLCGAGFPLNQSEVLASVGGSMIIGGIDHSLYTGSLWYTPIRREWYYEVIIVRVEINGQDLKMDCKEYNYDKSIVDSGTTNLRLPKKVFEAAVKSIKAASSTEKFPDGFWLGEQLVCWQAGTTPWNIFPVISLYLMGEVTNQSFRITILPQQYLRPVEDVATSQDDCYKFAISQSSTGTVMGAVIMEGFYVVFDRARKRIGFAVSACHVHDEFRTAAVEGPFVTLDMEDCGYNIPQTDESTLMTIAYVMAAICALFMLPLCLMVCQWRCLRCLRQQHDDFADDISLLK

Assay [12] has as its target human FYN Proto-Oncogene, Src family Tyrosine Kinase (Fyn), FYN (gene 2534) (UniProt P06241). The experiment in a line: NVS_ENZ_hFyn: NovaScreen (NVS) Enzymatic Assay for human FYN Proto-Oncogene, Src family Tyrosine Kinase (Fyn) (AID 2283161). Summed up:
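Recombinant enzyme with fluorescent substrate, product separated by electrophoretic mobility shift; read 1 h after dosing. Duplicate 25 uM single-point screen, actives retested in concentration series; loss of signal vs DMSO.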

For assay [13], the target named is Histone deacetylase 3 (Homo sapiens) (UniProt O15379). The experiment in a line: NVS_ENZ_hHDAC3: NovaScreen (NVS) Enzymatic Assay for human Histone Deacetylase 3 (HDAC3) (AID 2283163). Summed up: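 Recombinant human HDAC3 with fluorescent substrate, 1 h after dosing; product separated from substrate by electrophoretic mobility shift and read by fluorescence. Primary screen at 25 uM in duplicate; actives (e.g. ≥30% inhibition) retested in concentration-response up to 50 uM.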

Assay [14] has as its target human Dual Specificity Protein Phosphatase 3 (DUSP3), DUSP3 (gene 1845) (UniProt P51452). Description: NVS_ENZ_hDUSP3: NovaScreen (NVS) Enzymatic Assay for human Dual Specificity Protein Phosphatase 3 (DUSP3) (AID 2283152).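 Also: phosphatase activity of recombinant human DUSP3 on a fluorogenic substrate without cells.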 The method, boiled down:
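Cell-free assay with recombinant human DUSP3 and fluorogenic substrate, read by fluorescence intensity. Primary screen ran duplicate at 25 uM; actives followed up in concentration series; loss of signal versus DMSO scored.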

Assay [15] deals with human Elastase, ELANE (gene 1991) (UniProt P08246). The experiment in a line: NVS_ENZ_hElastase: NovaScreen (NVS) Enzymatic Assay for human Elastase (AID 2283153). Summed up:
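Cell-free elastase from human neutrophils, 1.5 h after dosing, activity read by absorbance. Primary screen in duplicate at 25 uM; hits (e.g., 30% inhibition) rerun in singleton concentration-response up to 50 uM, fitted versus DMSO.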

Assay [16] deals with human Ephrin type-A Receptor 1 (EphA1), EPHA1 (gene 2041) (UniProt P21709). The experiment in a line: NVS_ENZ_hEphA1: NovaScreen (NVS) Enzymatic Assay for human Ephrin type-A Receptor 1 (EphA1) (AID 2283158).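 Also: activity is signal loss versus DMSO meaning EphA1 kinase inhibition.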 Summed up:
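Cell-free enzymatic assay with recombinant EphA1 and fluorescent substrate; product separated by electrophoretic mobility shift, fluorescence intensity read 1 hour after dosing. Loss of signal versus DMSO baseline; primary duplicate screen at 25 uM, actives followed to 50 uM top concentration.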

Assay [17] addresses rat CYP3A2, Cyp3a2 (gene 266682) (UniProt P05183). The experiment in a line: NVS_ADME_rCYP3A2: NovaScreen (NVS) CYP450-related Enzyme Activity (ADME) Assay for rat CYP3A2 (AID 2283128). The method, boiled down:
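Cell-free rat CYP3A2 enzyme assay with fluorescent substrate, read 0.5 h after dosing. Primary duplicate screen at 10 uM; actives run in concentration-response up to 20 uM, relative to acetonitrile baseline.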

Assay [18] has as its target human Esterase Plasma (ES), BCHE (gene 590) (UniProt P06276). Description: NVS_ENZ_hES: NovaScreen (NVS) Enzymatic Assay for human Esterase Plasma (ES) (AID 2283157). The method, boiled down: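 Esterase from human plasma, cell-free, colorimetric absorbance read 0.25 h after dosing. Screened at 25 uM in duplicate, with threshold-passing chemicals run in concentration-response up to 50 uM; loss of signal fitted versus DMSO.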

In assay [19] the target is human Caspase 4 (CASP4), CASP4 (gene 837) (UniProt P49662). Description: NVS_ENZ_hCASP4: NovaScreen (NVS) Enzymatic Assay for human Caspase 4 (CASP4) (AID 2283143). The method, boiled down:
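The cell-free assay used E. coli-expressed enzyme with a fluorogenic substrate, read 2 h after dosing. Signal loss was scored versus DMSO. Screening was in duplicate at 25 uM, then singleton concentration-response up to 50 uM.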

The target in assay [20] is human Ephrin type-B Receptor 1 (EphB1), EPHB1 (gene 2047) (UniProt P54762). The experiment in a line: NVS_ENZ_hEphB1: NovaScreen (NVS) Enzymatic Assay for human Ephrin type-B Receptor 1 (EphB1) (AID 2283154). The method, boiled down:
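Cell-free kinase assay with recombinant enzyme, fluorescent substrate and electrophoretic mobility-shift separation of substrate and product; read 1 h after dosing. Single-concentration duplicate screen at 25 uM; loss of signal versus DMSO baseline.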

Chain of human Casein Kinase 2- alpha 2 beta 2 (CK2a2b2), CSNK2A1 (gene 1457) (P68400 whole entry, looked up): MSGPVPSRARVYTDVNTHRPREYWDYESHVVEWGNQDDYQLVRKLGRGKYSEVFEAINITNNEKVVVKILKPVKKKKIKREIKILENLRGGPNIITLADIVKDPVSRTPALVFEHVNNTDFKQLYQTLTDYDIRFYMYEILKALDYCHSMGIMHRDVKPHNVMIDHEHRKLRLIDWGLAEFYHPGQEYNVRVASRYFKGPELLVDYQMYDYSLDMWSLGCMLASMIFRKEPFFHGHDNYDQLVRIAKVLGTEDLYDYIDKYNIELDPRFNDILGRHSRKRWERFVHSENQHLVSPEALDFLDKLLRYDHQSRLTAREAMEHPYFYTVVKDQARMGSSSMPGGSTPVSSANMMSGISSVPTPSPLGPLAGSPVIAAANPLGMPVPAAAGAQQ
Chain of human AKT serine/threonine Kinase 1 (AKT1), AKT1 (gene 207) (P31749 whole entry, looked up): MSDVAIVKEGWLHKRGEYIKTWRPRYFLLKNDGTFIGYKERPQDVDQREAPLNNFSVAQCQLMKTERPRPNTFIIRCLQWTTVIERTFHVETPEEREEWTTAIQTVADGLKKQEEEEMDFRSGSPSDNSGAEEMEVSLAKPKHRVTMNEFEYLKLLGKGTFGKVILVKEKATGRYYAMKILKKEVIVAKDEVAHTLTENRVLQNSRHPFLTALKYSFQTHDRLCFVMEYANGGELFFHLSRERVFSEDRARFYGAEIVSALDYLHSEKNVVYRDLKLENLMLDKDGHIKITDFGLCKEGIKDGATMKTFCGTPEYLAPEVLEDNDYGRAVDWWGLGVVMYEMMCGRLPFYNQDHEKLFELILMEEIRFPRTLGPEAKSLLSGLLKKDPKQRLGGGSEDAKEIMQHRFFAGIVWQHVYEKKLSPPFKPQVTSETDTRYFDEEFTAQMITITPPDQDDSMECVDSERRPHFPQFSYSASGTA
Chain of human Casein Kinase 1-delta (CK1D), CSNK1D (gene 1453) (P48730 whole entry, looked up): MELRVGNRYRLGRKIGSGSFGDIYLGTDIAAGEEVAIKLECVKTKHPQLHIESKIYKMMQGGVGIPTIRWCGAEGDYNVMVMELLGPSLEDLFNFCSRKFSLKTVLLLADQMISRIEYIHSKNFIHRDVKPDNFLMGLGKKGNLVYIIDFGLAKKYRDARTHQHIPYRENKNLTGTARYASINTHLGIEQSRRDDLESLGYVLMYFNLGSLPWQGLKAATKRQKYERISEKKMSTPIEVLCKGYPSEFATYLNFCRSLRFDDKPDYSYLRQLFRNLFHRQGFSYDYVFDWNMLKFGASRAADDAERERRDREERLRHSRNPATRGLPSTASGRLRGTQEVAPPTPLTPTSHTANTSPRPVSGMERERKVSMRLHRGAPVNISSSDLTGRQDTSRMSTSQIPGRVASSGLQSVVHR
Chain of human Caspase 5 (CASP5), CASP5 (gene 838) (P51878 whole entry, looked up): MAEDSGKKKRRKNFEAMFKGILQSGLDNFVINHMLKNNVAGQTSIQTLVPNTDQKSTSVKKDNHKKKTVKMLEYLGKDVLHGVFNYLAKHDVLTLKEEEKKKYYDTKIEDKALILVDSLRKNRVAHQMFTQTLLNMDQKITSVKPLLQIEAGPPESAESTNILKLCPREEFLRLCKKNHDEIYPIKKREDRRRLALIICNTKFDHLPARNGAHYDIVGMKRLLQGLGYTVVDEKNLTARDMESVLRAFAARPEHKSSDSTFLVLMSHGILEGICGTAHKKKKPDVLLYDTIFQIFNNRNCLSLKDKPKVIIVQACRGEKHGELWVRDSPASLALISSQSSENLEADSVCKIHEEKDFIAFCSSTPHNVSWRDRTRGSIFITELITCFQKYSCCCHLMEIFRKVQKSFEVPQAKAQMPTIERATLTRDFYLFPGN
Chain of rat CYP3A2, Cyp3a2 (gene 266682) (P05183 whole entry, looked up): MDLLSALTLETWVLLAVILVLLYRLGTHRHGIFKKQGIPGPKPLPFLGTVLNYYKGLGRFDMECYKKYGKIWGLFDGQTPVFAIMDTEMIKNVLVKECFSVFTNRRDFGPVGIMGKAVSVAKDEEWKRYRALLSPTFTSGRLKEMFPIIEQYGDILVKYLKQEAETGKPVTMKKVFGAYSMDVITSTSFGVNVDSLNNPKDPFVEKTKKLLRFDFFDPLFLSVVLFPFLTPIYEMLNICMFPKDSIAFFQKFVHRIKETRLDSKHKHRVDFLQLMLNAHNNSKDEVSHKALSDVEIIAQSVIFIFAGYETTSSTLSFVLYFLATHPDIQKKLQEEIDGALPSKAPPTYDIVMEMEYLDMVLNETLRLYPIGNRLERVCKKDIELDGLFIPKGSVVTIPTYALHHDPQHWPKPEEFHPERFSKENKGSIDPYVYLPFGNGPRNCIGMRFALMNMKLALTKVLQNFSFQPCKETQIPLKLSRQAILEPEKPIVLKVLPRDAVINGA
Chain of human Ephrin type-A Receptor 1 (EphA1), EPHA1 (gene 2041) (P21709 whole entry, looked up): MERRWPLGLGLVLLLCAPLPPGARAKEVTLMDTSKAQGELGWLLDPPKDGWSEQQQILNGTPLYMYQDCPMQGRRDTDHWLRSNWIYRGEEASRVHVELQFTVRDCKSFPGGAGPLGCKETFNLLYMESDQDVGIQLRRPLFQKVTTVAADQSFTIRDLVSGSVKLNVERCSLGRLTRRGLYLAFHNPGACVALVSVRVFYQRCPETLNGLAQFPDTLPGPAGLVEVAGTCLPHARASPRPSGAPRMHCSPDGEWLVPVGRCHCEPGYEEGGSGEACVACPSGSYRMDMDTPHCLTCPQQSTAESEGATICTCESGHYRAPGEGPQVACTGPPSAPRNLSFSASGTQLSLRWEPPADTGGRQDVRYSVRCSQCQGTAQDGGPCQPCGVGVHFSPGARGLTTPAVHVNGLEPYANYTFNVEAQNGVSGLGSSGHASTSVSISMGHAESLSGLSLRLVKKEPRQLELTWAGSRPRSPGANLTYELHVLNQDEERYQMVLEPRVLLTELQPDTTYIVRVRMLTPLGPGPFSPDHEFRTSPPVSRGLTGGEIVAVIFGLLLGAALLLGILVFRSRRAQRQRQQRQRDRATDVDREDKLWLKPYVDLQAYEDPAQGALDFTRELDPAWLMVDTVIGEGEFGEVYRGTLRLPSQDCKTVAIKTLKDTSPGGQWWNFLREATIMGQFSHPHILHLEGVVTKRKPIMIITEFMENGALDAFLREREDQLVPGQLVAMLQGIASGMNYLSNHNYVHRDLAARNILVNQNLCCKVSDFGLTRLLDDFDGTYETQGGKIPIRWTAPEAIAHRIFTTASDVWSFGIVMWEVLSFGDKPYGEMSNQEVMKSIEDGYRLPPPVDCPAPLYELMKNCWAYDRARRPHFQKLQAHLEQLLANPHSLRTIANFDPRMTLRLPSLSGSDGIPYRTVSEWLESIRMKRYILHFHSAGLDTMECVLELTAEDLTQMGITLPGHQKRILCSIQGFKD
Chain of human Elastase, ELANE (gene 1991) (P08246 whole entry, looked up): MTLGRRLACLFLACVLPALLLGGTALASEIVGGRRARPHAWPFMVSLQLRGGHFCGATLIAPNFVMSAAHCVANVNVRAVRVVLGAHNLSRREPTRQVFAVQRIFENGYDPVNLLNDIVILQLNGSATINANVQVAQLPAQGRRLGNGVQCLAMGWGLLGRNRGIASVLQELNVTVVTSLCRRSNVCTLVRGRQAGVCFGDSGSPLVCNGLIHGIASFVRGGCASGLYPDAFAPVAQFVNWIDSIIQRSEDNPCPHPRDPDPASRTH

In the case of `COc1nc(C)nc(NC(=O)NS(=O)(=O)c2ccccc2OCCCl)n1`, in assay [1], the compound was classed as inactive.

With `O=C(O)C1(C(=O)Nc2ccc(Cl)cc2Cl)CC1`, the concentration at half-maximal activity (AC50) is 39.2 µM (active) in [2]; 3.02 µM (active) in [3]; 7.29 µM (active) in assay [4]; 7.55 µM (active) in assay [5]; 12.7 µM (active) in assay [6]. Also, the compound was classed as inactive in [7].

Regarding `O=C(Nc1ccc([N+](=O)[O-])cc1Cl)c1cc(Cl)ccc1O`, the compound was called inactive in assay [1], in [8], in assay [9] and in [10].

For the compound `CCCCCCC(C)OC(=O)COc1nc(F)c(Cl)c(N)c1Cl` (stereo unspecified), the AC50 in assay [11] was 3.29 µM (active).

As for `CC(C)CCCCCCc1ccc(O)cc1`, the call in [1], in assay [10], in [12] and in assay [13] was inactive.

On to `N[C@@H](Cc1cc(I)c(Oc2ccc(O)c(I)c2)c(I)c1)C(=O)O`, for which the AC50 was 8.73 µM (active) in [3], 25.9 µM (active) in assay [11] and 6.35 µM (active) in [14]. Moreover, the result in [4], in [15] and in [16] was inactive.

As for `CCCCOCCOCCOCc1cc2c(cc1CCC)OCO2`, the AC50 in [17] was 4.85 µM (active).

Turning to `CC(C)(c1ccc(O)cc1)c1ccc(O)cc1`, the AC50 in [17] is 8.05 µM (active); in assay [10] it was 25.4 µM (active). Besides, the call in [5] and in assay [18] was inactive.

With `C=CCOC(Cn1ccnc1)c1ccc(Cl)cc1Cl` (stereo unspecified), in assay [17], the AC50 is 0.874 µM (active).

As for `S=C([S-])NCCNC(=S)[S-].[Mn+2]`, the AC50 in assay [3] is 15.1 µM (active); in [1], 1.05 µM (active); in [11], 17.6 µM (active); in [9], 0.606 µM (active); in [4], 11.4 µM (active); in assay [6], 3.93 µM (active). Besides, the figures for the AC50 in assay [10] and in [7] were 25 µM (active) and 5.51 µM (active), respectively. Moreover, the result in assay [19], in [5], in assay [14], in assay [15] and in [12] was inactive.

Turning to `N#CSCSc1nc2ccccc2s1`, the AC50 was 7.06 µM (active) in [17], 14.4 µM (active) in [6] and 20 µM (active) in [13]. Also, the outcome in assay [20] and in assay [16] was inactive.

For the origin of these results see PubChem BioAssay (EPA / NIEHS).
